# Test results published in paper PMC6792352, “Limited Chemical Structural Diversity Found to Modulate Thyroid Hormone Receptor in the Tox21 Chemical Library” (Environmental Health Perspectives, 2019).
# Structures can show the parent of a compound that is named as a salt. Where two headings read alike, the source gives them in different places.
# System: thyroid hormone receptor (endogenous TRα and TRβ)
# Design: species or system GH3-TRE-Luc (rat pituitary); GH3-TRE-Luc luciferase reporter, antagonist mode against 1 nM T3, loss of signal, qHTS
# Settings: read-out: Average AC50 (uM) GH3-TRE-Antag
# [1] = antagonist mode, 1 nM T3, no GH3 cytotoxicity hit
# [2] = antagonist mode, 1 nM T3, no GH3 cytotoxicity hit, 24 h
compound,measurement,setting,value
Cl[Si](Cl)(c1ccccc1)c1ccccc1 [Dichlorodiphenylsilane],AC50,"24 h, antagonist",76.3 µM
CCOP(=S)(OCC)Oc1ccc(Cl)cc1Cl [Dichlofenthion],AC50,[1],71.5 µM
"O=[N+]([O-])c1cccc2cccc([N+](=O)[O-])c12 [1,8-Dinitronaphthalene]",AC50,[1],49.5 µM
CCCCCCCCC(=O)NCc1ccc(O)c(OC)c1 [Nonivamide],AC50,"24 h, antagonist",> 50 µM
Nc1ccc2c(c1)Cc1ccccc1-2 [2-Aminofluorene],AC50,[1],52 µM
O=C1CN=C(c2ccccc2)c2cc(Cl)ccc2N1CC1CC1 [Prazepam],AC50,"24 h, antagonist",> 50 µM
O=C1Nc2ccc(Cl)cc2C(c2ccccc2Cl)=NC1O (centres unmarked) [Lorazepam],AC50,"24 h, antagonist",> 50 µM
Cc1ccc(OP(=O)(Oc2ccc(C)cc2C)Oc2ccc(C)cc2C)c(C)c1 [TXP],AC50,"24 h, antagonist",70.6 µM
NC(=S)Nc1ccccc1 [1-Phenyl-2-thiourea],AC50,[1],43.9 µM
CN(C)c1ccc(N=Nc2ccccc2)cc1 [4-(Dimethylamino)azobenzene],AC50,[1],80.1 µM
"COc1cc(C[C@H](C)N)c(OC)cc1C [(S)-(+)-2,5-Dimethoxy-4-methylamphetamine hydrochloride]",AC50,"24 h, antagonist",49.7 µM
Cc1ccc2c(c1)[C@]13CCCC[C@@H]1[C@H](C2)N(C)CC3 [Dimemorfan phosphate],AC50,[1],42.3 µM
"COc1ccc2[nH]cc(CCN(C(C)C)C(C)C)c2c1 [5-Methoxy-N,N-diisopropyltryptamine hydrochloride]",AC50,[1],70.7 µM
C[C@]12CCC(=O)C[C@@H]1CC[C@@H]1[C@@H]2CC[C@@]2(C)[C@H]1CC[C@]2(C)O [Mestanolone],AC50,[1],10.8 µM
C=CC(=O)OCCO [2-Hydroxyethyl acrylate],AC50,[1],51.5 µM
C[C@]12CC[C@H]3[C@@H](CCC4=C(Cl)C(=O)CC[C@@]43C)[C@@H]1CC[C@@H]2O [Clostebol],AC50,[1],29.2 µM
CC[C@H]1C[C@H]2[C@@H]3CCC4=CC(=O)CC[C@@H]4[C@H]3CC[C@]2(C)[C@H]1O [Oxendolone],AC50,"24 h, antagonist",21.2 µM
O=[N+]([O-])c1ccc(Oc2ccc(C(F)(F)F)cc2[N+](=O)[O-])cc1 [Fluorodifen],AC50,[1],> 90 µM
Nc1ccccc1C(=O)Oc1ccc2ccccc2c1 [Naphthalen-2-yl 2-aminobenzoate],AC50,[1],82.4 µM
"OCC(c1ccc(Cl)cc1)c1ccc(Cl)cc1 [2,2-Bis(4-chlorophenyl)ethanol]",AC50,[1],46.2 µM
O=C(O)Cc1ccccc1 [Phenylacetic acid],AC50,[1],18.1 µM
"Clc1ccccc1-c1ccccc1Cl [2,2'-Dichlorobiphenyl]",AC50,[1],> 100 µM
CCc1cc2c(s1)-n1c(C)nnc1CN=C2c1ccccc1Cl [Etizolam],AC50,[1],> 50 µM
Nc1c(Cl)cc([N+](=O)[O-])cc1Cl [Dicloran],AC50,"24 h, antagonist",91.8 µM
C[C@]12CC[C@H](O)C[C@H]1CC[C@@H]1[C@@H]2CC[C@]2(C)[C@@H](c3ccc(=O)oc3)C[C@H]3O[C@]132 [Bufogenin],AC50,[1],39.2 µM
COc1ccc(N)cc1 [4-Methoxyaniline hydrochloride],AC50,[2],81.8 µM
CON(C)C(=O)Nc1ccc(Br)c(Cl)c1 [Chlorbromuron],AC50,[1],60.7 µM
C[C@]12CC[C@H]3[C@@H](CCC4=CC(=O)CC[C@@]43C)[C@@H]1CC[C@H]2O [Epitestosterone],AC50,[1],38.7 µM
"Oc1ccc(Cl)c(Cl)c1 [3,4-Dichlorophenol]",AC50,[1],59.5 µM
O=c1c2ccccc2c(=O)c2c1cc(Cl)c1[nH]c3c([nH]c12)c(Cl)cc1c(=O)c2ccccc2c(=O)c13 [D&C Blue No. 9],AC50,[1],57.8 µM
CCN(CC)c1nc(C)cc(OP(=S)(OC)OC)n1 [Pirimiphos-methyl],AC50,[1],57.1 µM
CC(C)=CC1C(C(=O)OCN2C(=O)C3=C(CCCC3)C2=O)C1(C)C (centres unmarked) [Tetramethrin],AC50,[1],> 50 µM
COc1ccc(N)cc1 [4-Methoxyaniline],AC50,[2],89.4 µM
CC(=O)O[C@H]1CC[C@@]2(C)C(=CC[C@@H]3[C@@H]2CC[C@]2(C)C(=O)CC[C@@H]32)C1 [Dehydroepiandrosterone acetate],AC50,[1],17.4 µM
CN1C[C@H](C(=O)N[C@]2(C)O[C@@]3(O)[C@@H]4CCCN4C(=O)[C@H](Cc4ccccc4)N3C2=O)C=C2c3cccc4[nH]cc(c34)C[C@H]21 [Ergotamine D-tartrate],AC50,[1],36.2 µM
"Clc1nc(Cl)nc(Cl)n1 [2,4,6-Trichloro-s-triazine]",AC50,[1],> 90 µM
CCN(CC)C(=O)[C@@H]1C=C2c3cccc4[nH]cc(c34)C[C@H]2N(C)C1 [Lysergide],AC50,[1],> 50 µM
"Brc1ccc(Oc2cc(Br)c(Br)cc2Br)c(Br)c1 [2,2',4,4',5-Pentabromodiphenyl ether]",AC50,[1],39.4 µM
CCOP(=S)(OCC)Oc1cc(C)nc(C(C)C)n1 [Diazinon],AC50,[1],46.4 µM
"Oc1cc(Cl)c(Cl)cc1Cl [2,4,5-Trichlorophenol sodium salt]",AC50,[2],77.4 µM
"Oc1cc(Cl)c(Cl)cc1Cl [2,4,5-Trichlorophenol]",AC50,[2],> 50 µM
